Data reported in PubChem BioAssay (NCI).
The panel holds about 83,000 compounds, 20% with a hit somewhere; the sample as a whole holds those more often.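 Cell lines were cultured in 96-well plates, exposed to a single compound concentration, and assessed for percent growth 48 hours later.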 Unmarked numbers belong to inactive results. The source made the active and inactive calls. Rule for the calls: active = growth percent below 10; inactive = the rest.

Columns and labels:
Assay in all cases: NCI-60 one-dose screen, 48 h (100 = growth as untreated, 0 = no growth, -100 = all killed)
Conditions in all cases: 10 µM unless noted
T-47D breast = tested on: T-47D breast
BT-549 breast = tested on: BT-549 breast
MDA-MB-435 melanoma = tested on: MDA-MB-435 melanoma
SW-620 colon = tested on: SW-620 colon
MCF7 breast = tested on: MCF7 breast
HCT-116 colon = tested on: HCT-116 colon
HCC-2998 colon = tested on: HCC-2998 colon
KM12 colon = tested on: KM12 colon
MDA-MB-468 breast = tested on: MDA-MB-468 breast

Compound | growth (T-47D breast) | growth (BT-549 breast) | growth (MDA-MB-435 melanoma) | growth (SW-620 colon) | growth (MCF7 breast) | growth (HCT-116 colon) | growth (HCC-2998 colon) | growth (KM12 colon) | growth (MDA-MB-468 breast)
COc1cc2c(c(OC)c1OC)C(=O)CC(c1cccc(NC(=O)c3cc(NC(=O)[C@H](CO)NC(=O)OC(C)(C)C)ccc3Cl)c1)O2 (stereo partly specified) | 13.5% | -3.14% (active) | 10.1% | 44% | 12.2% | 14.4% | 73% | 14.5% | 
Clc1cccc(-c2ccc(OCCCN3CCN(c4ccncc4)CC3)cc2)c1 | -37.5% (active) | 20.4% | -51.6% (active) | -66.2% (active) | -61.4% (active) | -76.7% (active) | -91.5% (active) | -43.8% (active) | 
CCC(C)(C)c1ccc(OCCCCCCN2CCN(c3ccncc3)CC2)cc1 | -44.4% (active) | -44.2% (active) | -0.134% (active) | -62% (active) | -58.1% (active) | -69.3% (active) | -74.1% (active) | 7.93% (active) | -81.5% (active)
COc1cc2c(c(OC)c1OC)C(=O)CC(c1cccc(NC(=O)c3cccc([N+](=O)[O-])c3)c1)O2 (stereo unspecified) | 18.6% | -7.24% (active) | -16.8% (active) | 34.9% | 12.3% | 16.4% | 76.4% | 2.26% (active) | 
COc1cc2c(c(OC)c1OC)C(=O)CC(c1cccc(NC(=O)c3cc(NC(=O)[C@H](C)N)ccc3Cl)c1)O2 (stereo partly specified) | 18.5% | -5.64% (active) | 2.82% (active) | 18.5% | 13.8% | 23.4% | 81% | 41.7% | 9.2% (active)
O=C(NN1C(=O)/C(=C/C=C/c2ccc([N+](=O)[O-])o2)SC1=S)c1ccccc1O | -59.4% (active) | -91.3% (active) | -89.7% (active) | -69.5% (active) | -49.7% (active) | -68.5% (active) | -97% (active) | -83.5% (active) | 
COc1cc2oc(-c3cccc(NC(=O)[C@H](CC(N)=O)NC(=O)OC(C)(C)C)c3)cc(=O)c2c(OC)c1OC | 65.7% | 82.6% | 97.2% | 94.5% | 71.8% | 89.3% | 100% | 87.1% | 
Cn1cc(-c2cc(N)n3nc(-c4cn(C)c5ccccc45)cc3n2)c2cc(Br)ccc21 | -37.7% (active) | 38% | -72.6% (active) | -10.6% (active) | -74.1% (active) | -92.9% (active) | -70.2% (active) | -60.4% (active) | 
Nc1nc(C(F)(F)F)cs1 | 99.4% | 114% | 100% | 104% | 93.2% | 111% | 105% | 100% | 101%
COc1ccc(/C=C/c2n(Cc3ccc4ccccc4c3)c3ccccc3[n+]2Cc2ccc3ccccc3c2)cc1 | -70.1% (active) | -93.1% (active) | -91.1% (active) | -96.2% (active) | -71.3% (active) | -95.3% (active) | -84.3% (active) | -84.5% (active) | -83.9% (active)
COc1cc2oc(-c3cccc(C(=O)Nc4ccc(Cl)cc4)c3)cc(=O)c2c(OCC(=O)N[C@@H](Cc2ccccc2)C(=O)O)c1OC | 109% | 125% | 101% | 99.2% | 93.2% | 109% | 121% | 105% | 112%
C#CCOc1ccc(/C=N/Nc2nc(-c3cc4cc(Br)ccc4oc3=O)cs2)cc1OC | 51.1% | 48.5% | 78.7% | 77.6% | 41.9% | 71.5% | 39.6% | 51.1% | 26.8%
CCOC(=O)C1=C(N)N(c2ccccc2)C2=C(C(=O)CC(C)(C)C2)C1c1ccccc1Cl (stereo unspecified) | 52% | 78.6% | 73.1% | 74.6% | 56.5% | 41.3% | 85.6% | 58.4% | 50.2%
Cn1cc(-c2cc(N)n3nc(-c4cn(C)c5ccccc45)cc3n2)c2cc(Cl)ccc21 | -30.9% (active) | 63% | -71.9% (active) | -35.3% (active) | -69.9% (active) | -89.1% (active) | -73% (active) | -50% (active) | -31.9% (active)
NS(=O)(=O)c1ccc(N=Nc2c(O)n(CC(=O)Nc3ccccc3Cl)c3ccccc23)cc1 | 19.7% | -4.12% (active) | 34.5% | 24.5% | 6% (active) | 8.6% (active) | 28.3% | 17.1% | 26.3%
CN(C)CCCNC(=O)c1cc(NC(=O)c2cc(NC(=O)c3ccc(C#Cc4ccccc4)cc3)cn2C)cn1C | -14.9% (active) | -15% (active) | -63.3% (active) | -12.9% (active) | -93.3% (active) | -92.4% (active) | -90.7% (active) | -64% (active) | -93.8% (active)
CCN(CC)c1ccc(/C=N/Nc2nc(-c3ccc(C)cc3)cs2)c(O)c1 | 68.7% | 71.9% | 96.7% | 99.1% | 67.8% | 72.9% | 106% | 94.6% | 66.7%
COc1ccc(C(SCCNCc2cc(N(C)C)ccn2)(c2ccccc2)c2ccccc2)cc1 | -9.47% (active) | -13.4% (active) | -53.7% (active) | -50.5% (active) | -48.5% (active) | -27% (active) | -81.9% (active) | -9.54% (active) | -58.2% (active)
CN(C)c1nc(NCCNS(=O)(=O)c2ccc(C(=O)/C=C/c3ccc(C(F)(F)F)cc3)cc2)nc(Nc2ccc(F)cc2)n1 | 15.7% | -71.2% (active) | -81.1% (active) | -77.1% (active) | -78.6% (active) | -59.1% (active) | -95.7% (active) | -78.9% (active) | -23.6% (active)
CN(C)c1nc(NCCNS(=O)(=O)c2ccc(C(=O)/C=C/c3ccc(F)cc3)cc2)nc(Nc2ccc(F)cc2)n1 | -42.1% (active) | -88.7% (active) | -92.6% (active) | -95.3% (active) | -82.8% (active) | -86.8% (active) | -95.9% (active) | -93.6% (active) | -82.8% (active)
CC(C)c1sc(NC(=O)c2cc(NC(=O)c3cc(NC(=O)c4nccn4C)cn3C)cn2C)nc1C(=O)NCCCN(C)C | 75.8% | 57.7% | 70.9% | 66.6% | 69.7% | 44.2% | 84.3% | 111% | 65.3%
O=C(/C=C/Nc1ccc(Cl)cc1)c1ccc2c(c1)Nc1ccccc1S2 | 62.1% | 24.6% | 55.1% | 54.8% | 40.1% | 39.2% | 44.2% | 69.3% | 43.4%
COc1cccc(COc2ccc(NC(=O)Nc3ccc(Cl)c(C(F)(F)F)c3)cc2)c1 | 19.5% | 37.9% | 58.9% | 49.3% | 24.3% | 18.8% | 46.8% | 6.06% (active) | 2.67% (active)
CC(=O)OC[C@@]1(C)C2CC[C@]3(C)C(CC=C4C5CC(C)(C)CC[C@]5(C(=O)Nc5ccc(C)cc5)CC[C@]43C)[C@@]2(C)C[C@@H](OC(C)=O)[C@@H]1OC(C)=O (stereo partly specified) | 17.5% | 51.3% | 48.8% | 40.5% | 25.6% | 24.7% | 44.8% | 51.9% | 8.22% (active)
OCC1(CCCc2ccccc2)CCCN(c2nccc3ccccc23)C1 (stereo unspecified) | 28.3% | -3.12% (active) | 41.2% | 39.2% | 12.3% | 14.8% | 60.3% | 29.1% | -15.8% (active)
Cc1cc(=O)oc2cc(OCCCOc3ccc(/C=C/C(=O)Nc4ccccc4N)cc3)ccc12 | 9.28% (active) | -59.7% (active) | 38.3% | 26.8% | 4.44% (active) | 17.2% | 27.3% | 12.6% | -48.1% (active)
Cc1ccc([C@H]2C(C(=O)c3ccc(Cl)cc3)C3(N[C@@H]2c2ccccc2)C(=O)Nc2ccccc23)cc1 (stereo partly specified) | 14.3% | 50.7% | 26.8% | 29.9% | 16% | 14% | 23.7% | 25.9% | 1.9% (active)
COc1cc2c(c(OC)c1OC)C(=O)CC(c1cccc(NC(=O)c3cc(N)ccc3Cl)c1)O2 (stereo unspecified) | 35.4% | 23.3% | -41.3% (active) | 37.4% | 14% | 34.7% | 95.7% | 49.2% | 5.35% (active)
